Measurements reported in PubChem BioAssay (Tox21).
Where “and” joins values, the source holds several entries; their conditions need not be identical. Equal entries are not always repeated. Records with an inconclusive call do not appear. A structure can be active in one record and inactive in another. Calls of active or inactive are those of the source. Calls follow the shape of the dose curve; as a rule, active = well fitted cell-killing curve with a large enough effect in the repeat runs; inconclusive = weak or mixed curves; inactive = no such curve, though single readings can be large or run the other way.

Assay: qHTS assay for identifying genotoxic compounds that show differential cytotoxicity against isogenic chicken DT40 cell lines with known DNA damage response pathways - Rad54/Ku70 mutant cell line (AID 743015); also: nearly all actives have a fitted effect of over 60% in size
Conditions: DT40 Rad54/Ku70 mutant viability, CellTiter-Glo, 40 h; series mostly up to 66.8 µM; activity change, negative = cytotoxicity: at the top concentration
Text: National Center for Advancing Translational Sciences [NCATS]
NIH Chemical Genomics Center [NCGC]
U.S. Environmental Protection Agency [EPA]
National Institutes of Environmental Health Sciences [NIEHS]
National Toxicology Program [NTP]
U.S. Food and Drug Administration [FDA]
DNA repair pathways play a critical role in cellular homeostasis by repairing DNA damage induced by endogenous processes and xenobiotics. Isogenic chicken DT40 cell lines deficient in different DNA repair pathways can be used to identify genotoxic compounds and aid in characterizing the nature of the DNA damage induced. Two DNA repair-deficient cell lines with disrupted genes, Rad54/Ku70 or Rev3, were used to screen the Tox21 10K compound library. Possible genotoxicity was based on the presence of a significant increase in cytotoxicity in one or more of the DNA repair-deficient cell lines compared to that observed in the parental DNA repair-proficient cell line. CellTiter Glo viability assay (Promega, Madison, WI) was used to measure cell viability in these cells after compound treatment. This assay includes the data from the Rad54/Ku70 mutant cell line.
Tox21 Assay Protocol Summary:
300 DT40 mutant cells in 5 uL/well were dispensed into white, solid-bottom 1536-well plates using a Multidrop Combi (ThermoFisher Scientific, Waltham, MA) dispenser. After the assay plates were incubated at 37 C/5% CO2 for approximately 0.5 hour, 23 nL of compounds dissolved in DMSO, positive controls or DMSO only was transferred into the assay plate by a pintool work station (Kalypsys, San Diego, CA). The assay plates were incubated at 37 C/5% CO2 for 40 hours. After 5 uL per well of CellTiter-Glo reagent was added into each well of the assay plates, the plates were incubated for 30 min at room temperature and the luminescence intensity of the plates was measured using a ViewLux (PerkinElmer, Shelton, CT) plate reader.
% is scaled to controls: 0 for no effect and ±100 for the full control effect; potency is read from the fitted curve at half-maximal effect.

| SMILES | activity change, negative = cytotoxicity | Potency |
| --- | --- | --- |
| O=C(/C=C/c1ccc(O)c(O)c1)O[C@@H]1C[C@](O)(C(=O)O)C[C@@H](O)[C@H]1O | 0.674% [at 95.1 µM] (inactive) |  |
| C=C(C)C(=O)OCCN(C)C | -4% [at 95.1 µM] (inactive) |  |
| CC(=O)[C@@]1(O)CC[C@H]2[C@@H]3C[C@H](C)C4=CC(=O)CC[C@]4(C)[C@H]3CC[C@@]21C |  | 21.1 µM (active) |
| O=C(O)C(c1ccc(Cl)cc1)c1ccc(Cl)cc1 | 1.23% (inactive) |  |
| CCCCCCCCCCCCCCC1CO1 (stereo not given) | 3.44% (inactive) |  |
| CC(C)CCCCCCOC(=O)c1ccc(C(=O)OCCCCCCC(C)C)c(C(=O)OCCCCCCC(C)C)c1 | 5.32% (inactive) |  |
| O=S1(=O)N=C(O)c2ccccc21 | -1.46% (inactive) |  |
| Nc1cnn([C@@H]2O[C@H](CO)[C@@H](O)[C@H]2O)c(=O)n1 |  | 6.12 µM (active) |
| CCCCCCCC/C=C\CCCCCCCC(N)=O | -0.266% (inactive) |  |
| NCCCN(CCO)CCO | -13.8% (inactive) |  |
| Cc1cc(NC(=O)C(=O)O)cc(C)c1Oc1ccc(O)c2c1CCC2 | -1.15% (inactive) |  |
| Cl/C(=C\n1cncn1)c1ccc(Cl)cc1Cl | -12.8% (inactive) |  |
| CCCCCOC(=O)c1ccc(O)cc1 |  | 61.9 µM (active) |
| CNCC[C@@H](Oc1ccccc1C)c1ccccc1 |  | 29.8 µM (active) |
| FC(F)(F)C(F)(F)C(F)(F)C(F)(F)C(F)(F)C(F)(F)CCI | 2.69% (inactive) |  |
| CCCCOc1cc(C(=O)OCCN(CC)CC)ccc1N |  | 8.04 µM (active) |
| CC(C(=O)O)c1ccc(C(=O)c2ccccc2)s1 (stereo not given) | 0.398% [at 30.7 µM] (inactive) |  |
| C[C@H](CCC(=O)O)[C@H]1CC[C@H]2[C@@H]3[C@H](O)C[C@@H]4C[C@H](O)CC[C@]4(C)[C@H]3CC[C@]12C |  | inactive |
| C=CC(=O)OCCOC(=O)CCC(=O)O | 2.52% (inactive) |  |
| CC(C)CC=O | 13.3% (inactive) |  |

| SMILES | activity change, negative = cytotoxicity | Potency |
| --- | --- | --- |
| CC1=CC(=O)/C(=C(/C)O)C(=O)O1 | -12.5% (inactive) |  |
| CCCCCCCCCCCCCCCCCBr | 9.9% [at 30.7 µM] (inactive) |  |
| N=C(N=C(N)N)N1CCOCC1 | 14.3% [at 30.7 µM] (inactive) |  |
| CCCCOC(O)CC (stereo not given) | 0.502% (inactive) |  |
| Cc1ncsc1CCO | 6.25% (inactive) |  |
| CC(=O)O[C@H]1C[C@@H]2CC[C@@H]3[C@H](CC[C@@]4(C)[C@H]3C[C@H]([N+]3(C)CCCCC3)[C@@H]4OC(C)=O)[C@@]2(C)C[C@@H]1N1CCCCC1 | 4.08% (inactive) |  |
| O=C(O)Cc1cc(I)c(Oc2ccc(O)c(I)c2)c(I)c1 |  | inactive and 54.5 µM (active) |
| CCOC(=S)SSC(=S)OCC |  | inactive |
| CC(=O)OC/C=C/c1ccccc1 | 6.4% (inactive) |  |
| CC(=O)c1ccc2c(c1)[C@H](NC(=O)c1ccc(F)cc1)[C@@H](O)C(C)(C)O2 | -6.79% (inactive) |  |
| O=C(NS(=O)(=O)/C=C/c1cccs1)c1ccc(F)cc1Br | 8.2% (inactive) |  |
| CCOc1nc2cccc(C(=O)O)c2n1Cc1ccc(-c2ccccc2-c2nn[nH]n2)cc1 |  | 29.8 µM (active) |
| O=C(Cl)c1c(Cl)cccc1Cl | -0.179% [at 95.1 µM] (inactive) |  |
| O=[N+]([O-])c1cccc(Cl)c1Cl | 7.97% (inactive) |  |
| CC(C)(C)C1CCCCC1O (stereo not given) | -0.225% (inactive) |  |
| CN(C)CC/C=C1\c2ccccc2COc2ccccc21 |  | 29.8 µM (active) |
| NC[C@H]1O[C@H](O[C@H]2[C@H](O)[C@@H](O[C@H]3O[C@H](CO)[C@@H](O)[C@H](N)[C@H]3O)[C@H](N)C[C@@H]2N)[C@H](O)[C@@H](O)[C@@H]1O |  | inactive and 1.89 µM (active) |
| CCCCCC/C=C/C=O | -27.4% (inactive) |  |
| CCc1nn(C2CCCCC2)c2cc(C3(C#N)CCC(C(=O)O)CC3)ccc12 (stereo not given) |  | 61.1 µM (active) |
| CC(=O)c1c(C)c([N+](=O)[O-])c(C(C)(C)C)c([N+](=O)[O-])c1C | -13.1% (inactive) |  |
